Measured values: the supplement of paper PMC10849652
Of roughly 7,900 targets only a part is listed; those with a hit were picked by preference. About 0.6% of all pairs of compound and target were hits.

Tests used:
Experiment in all cases: log2 fold change, soluble protein after heating vs DMSO (PISA); higher = thermal stabilisation; K562 cells, 10 uM, 30 min; active = over 0.2 and 3.5 SD of the protein, either way, in both replicates (recomputed)
[1] = compound: NC(=O)Nc1cc(-c2cccc(F)c2)sc1C(=O)N[C@H]1CCCNC1
In short: (§1)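 Soluble protein was quantified by TMTpro 16plex LC-MS/MS after channel sums were equalised. It was obtained as the supernatant after 21,000xg for 90 min from pooled aliquots of K562 cells (2×10^6 cells/mL, 10 μM compound, 30 min) heated for 3 min across 48°C-58°C and extracted in PBS with 0.5% NP-40 at 4°C. Thermal stability values are relative to control samples and come from duplicates. They are given as log2 fold changes.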

[2] = compound: NC(=O)c1cnc(N[C@@H]2CCCC[C@@H]2N)nc1Nc1cccc(-n2nccn2)c1
In short: as §1

[3] = compound: NC1(c2ccc(-c3nc4ccn5c(=O)[nH]nc5c4cc3-c3ccccc3)cc2)CCC1
In short: as §1

[4] = compound: NCC(=O)Nc1ccc(-n2nc(C(F)(F)F)cc2-c2ccc3c(ccc4ccccc43)c2)cc1
In short: as §1

[5] = compound: Nc1ccccc1NC(=O)c1ccc(CNC(=O)OCc2cccnc2)cc1 [entinostat]
In short: as §1

[6] = compound: O=C(CCCCCCC(=O)Nc1ccccc1)NO [vorinostat]
In short: as §1

[7] = compound: O=C(CCCCCCNC(=O)c1cnc(N(c2ccccc2)c2ccccc2Cl)nc1)NO [citarinostat]
In short: as §1

[8] = compound: O=C(O)c1ccc2c(c1)nc(Nc1cccc(Cl)c1)c1ccncc12 [silmitasertib]
In short: as §1

[9] = compound: O=C1NC(=O)C(c2cnc3ccccn23)=C1c1cn2c3c(cc(F)cc13)CN(C(=O)N1CCCCC1)CC2
In short: as §1

[10] = compound: c1cc(OCCN2CCCCC2)cc(-c2n[nH]c3ccc(-c4nnc[nH]4)cc23)c1
In short: as §1

[11] = compound: c1cn2cc(-c3ccc4cn[nH]c4c3)nc(Nc3ccc(N4CCOCC4)cc3)c2n1 [entospletinib]
In short: as §1

Measured: log2 fold change

VPS35L (UniProt Q7Z3J2)
inactive: [1] -0.038 | [2] 0.004 | [3] -0.137 | [4] -0.012 | [5] 0.006 | [6] -0.039 | [7] 0.08 | [8] 0.111 | [9] -0.006 | [10] -0.062 | [11] 0.011

VPS50 (UniProt Q96JG6)
inactive: [1] 0.003 | [2] -0.073 | [3] -0.11 | [4] -0.046 | [5] 0.06 | [6] 0.099 | [7] 0.068 | [8] 0.06 | [9] 0.037 | [10] 0.003 | [11] -0.045

WDR61 (UniProt Q9GZS3)
inactive: [1] -0.013 | [2] -0.058 | [3] -0.102 | [4] -0.069 | [5] -0.052 | [6] 0 | [7] 0.028 | [8] -0.005 | [9] -0.045 | [10] -0.057 | [11] 0.009

TNPO3 (UniProt Q9Y5L0)
active: [3] -0.221
inactive: [1] 0.026 | [2] -0.018 | [4] -0.024 | [5] 0.049 | [6] 0.076 | [7] 0.058 | [8] -0.024 | [9] -0.06 | [10] -0.059 | [11] -0.048

VPS41 (UniProt P49754)
active: [3] -0.267
inactive: [1] -0.006 | [2] -0.163 | [4] -0.163 | [5] 0.083 | [6] 0.072 | [7] 0.082 | [8] -0.006 | [9] -0.046 | [10] -0.056 | [11] 0.017

VTI1B (UniProt Q9UEU0)
inactive: [1] 0.023 | [2] -0.006 | [3] -0.084 | [4] -0.054 | [5] -0.031 | [6] -0.035 | [7] -0.001 | [8] 0.114 | [9] 0.054 | [10] -0.03 | [11] 0.082

TMEM164 (UniProt Q5U3C3)
inactive: [1] 0.129 | [2] -0.138 | [3] -0.006 | [4] -0.248 | [5] -0.112 | [6] 0.139 | [7] 0.087 | [8] 0.01 | [9] -0.004 | [10] -0.268 | [11] 0.007

TNNC2 (UniProt P02585)
inactive: [1] -0.003 | [2] 0.006 | [3] -0.028 | [4] 0.028 | [5] -0.025 | [6] -0.101 | [7] 0.048 | [8] -0.026 | [9] -0.033 | [10] -0.003 | [11] -0.038

UHRF1BP1L (UniProt A0JNW5)
inactive: [1] -0.004 | [2] -0.017 | [3] -0.028 | [4] 0.055 | [5] -0.024 | [6] -0.035 | [7] -0.032 | [8] 0.015 | [9] -0.052 | [10] -0.013 | [11] 0.012

TOMM5 isoform 2 (UniProt Q8N4H5)
Chain of UniProt Q8N4H5 (Q8N4H5 whole entry, looked up): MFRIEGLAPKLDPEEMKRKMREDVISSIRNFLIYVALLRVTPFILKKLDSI
inactive: [1] -0.053 | [2] 0.002 | [3] -0.083 | [4] 0.084 | [5] 0.067 | [6] -0.117 | [7] 0.039 | [8] -0.043 | [9] -0.158 | [10] 0.099 | [11] -0.033

UBE3D (UniProt Q7Z6J8)
Chain of UniProt Q7Z6J8 (Q7Z6J8 whole entry, looked up): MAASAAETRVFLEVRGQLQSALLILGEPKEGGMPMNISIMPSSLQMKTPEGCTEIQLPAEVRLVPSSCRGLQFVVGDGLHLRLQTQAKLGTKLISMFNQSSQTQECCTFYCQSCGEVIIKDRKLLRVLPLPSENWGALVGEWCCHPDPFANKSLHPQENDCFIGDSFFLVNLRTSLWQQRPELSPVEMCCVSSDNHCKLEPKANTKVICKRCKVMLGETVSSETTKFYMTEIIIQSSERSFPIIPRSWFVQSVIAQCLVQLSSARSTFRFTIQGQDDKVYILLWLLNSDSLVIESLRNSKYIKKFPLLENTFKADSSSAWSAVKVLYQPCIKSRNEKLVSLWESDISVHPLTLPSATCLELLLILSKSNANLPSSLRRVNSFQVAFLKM
inactive: [1] -0.019 | [2] 0.012 | [3] -0.004 | [4] 0.027 | [5] 0.074 | [6] 0.056 | [7] 0.012 | [8] 0.067 | [9] -0.032 | [10] -0.164 | [11] 0.091

TPP1 (UniProt O14773)
inactive: [1] -0.036 | [2] -0.037 | [3] -0.174 | [4] -0.08 | [5] 0.036 | [6] 0.031 | [7] 0.035 | [8] -0.036 | [9] -0.014 | [10] -0.091 | [11] -0.018

TXNRD1 (UniProt Q16881)
inactive: [1] -0.082 | [2] -0.052 | [3] -0.077 | [4] -0.007 | [5] -0.027 | [6] -0.005 | [7] 0.017 | [8] -0.036 | [9] -0.122 | [10] 0.006 | [11] 0.054

UGGT1 (UniProt Q9NYU2)
inactive: [1] 0.028 | [2] -0.025 | [3] -0.06 | [4] 0.017 | [5] -0.001 | [6] -0.004 | [7] 0.047 | [8] 0.01 | [9] -0.025 | [10] -0.035 | [11] -0.018

TXNIP (UniProt Q9H3M7)
inactive: [1] 0.091 | [2] -0.024 | [3] 0.19 | [4] 0.007 | [5] -0.009 | [6] 0.018 | [7] 0.071 | [8] 0.115 | [9] -0.079 | [10] 0.005 | [11] -0.146

TSG101 (UniProt Q99816)
inactive: [1] -0.02 | [2] -0.082 | [3] -0.157 | [4] -0.033 | [5] 0.038 | [6] -0.007 | [7] 0.053 | [8] 0.025 | [9] -0.103 | [10] 0.025 | [11] -0.014

WDR62 isoform 4 (UniProt O43379)
inactive: [1] -0.07 | [2] -0.099 | [3] -0.052 | [4] -0.038 | [5] 0 | [6] 0.05 | [7] 0.054 | [8] 0.073 | [9] 0.01 | [10] -0.07 | [11] -0.043

UBAP2L isoform 5 (UniProt Q14157)
inactive: [1] 0.017 | [2] -0.004 | [3] -0.013 | [4] 0.001 | [5] -0.016 | [6] -0.016 | [7] 0.013 | [8] -0.007 | [9] -0.029 | [10] 0.023 | [11] -0.007

TNPO1 (UniProt Q92973)
inactive: [1] 0.003 | [2] -0.039 | [3] -0.157 | [4] -0.06 | [5] 0.044 | [6] 0.051 | [7] 0.033 | [8] 0.025 | [9] -0.021 | [10] -0.066 | [11] -0.001

TOP2A isoform 4 (UniProt P11388)
inactive: [1] 0.159 | [2] 0.058 | [3] 0.307 | [4] 0.19 | [5] -0.042 | [6] 0.034 | [7] -0.112 | [8] 0.255 | [9] 0.296 | [10] -0.205 | [11] 0.119

USP15 (UniProt Q9Y4E8)
Chain of UniProt Q9Y4E8 (Q9Y4E8 whole entry, looked up): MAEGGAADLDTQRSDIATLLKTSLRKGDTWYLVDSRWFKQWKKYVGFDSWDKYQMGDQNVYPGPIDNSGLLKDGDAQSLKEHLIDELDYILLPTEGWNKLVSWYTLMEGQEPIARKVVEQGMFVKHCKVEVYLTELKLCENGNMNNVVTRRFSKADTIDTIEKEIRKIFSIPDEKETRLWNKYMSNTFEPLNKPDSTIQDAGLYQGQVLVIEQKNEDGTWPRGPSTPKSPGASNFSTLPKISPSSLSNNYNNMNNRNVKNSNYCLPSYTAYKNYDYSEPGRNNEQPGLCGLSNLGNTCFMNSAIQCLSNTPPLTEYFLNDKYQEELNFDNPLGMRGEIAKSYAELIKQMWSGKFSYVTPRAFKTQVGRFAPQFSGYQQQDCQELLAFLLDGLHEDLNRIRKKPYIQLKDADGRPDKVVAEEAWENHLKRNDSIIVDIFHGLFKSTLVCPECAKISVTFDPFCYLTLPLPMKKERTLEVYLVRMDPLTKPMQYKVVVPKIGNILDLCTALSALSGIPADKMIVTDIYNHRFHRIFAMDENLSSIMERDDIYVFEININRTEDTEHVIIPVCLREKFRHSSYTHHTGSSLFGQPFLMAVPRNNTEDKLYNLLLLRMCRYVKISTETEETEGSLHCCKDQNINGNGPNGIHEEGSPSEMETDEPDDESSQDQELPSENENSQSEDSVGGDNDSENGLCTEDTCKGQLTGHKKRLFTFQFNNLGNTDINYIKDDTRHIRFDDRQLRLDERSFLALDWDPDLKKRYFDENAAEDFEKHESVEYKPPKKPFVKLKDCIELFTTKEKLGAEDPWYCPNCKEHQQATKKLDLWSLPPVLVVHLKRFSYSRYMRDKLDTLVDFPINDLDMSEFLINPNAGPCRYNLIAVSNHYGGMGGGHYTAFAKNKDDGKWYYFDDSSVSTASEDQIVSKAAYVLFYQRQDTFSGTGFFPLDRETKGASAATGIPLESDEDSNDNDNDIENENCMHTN
inactive: [1] -0.017 | [2] -0.078 | [3] -0.185 | [4] -0.066 | [5] 0.052 | [6] 0.044 | [7] 0.064 | [8] 0.035 | [9] -0.016 | [10] -0.022 | [11] 0.018

TOM1 isoform 2 (UniProt O60784)
inactive: [1] -0.002 | [2] -0.104 | [3] -0.066 | [4] -0.082 | [5] -0.045 | [6] -0.119 | [7] 0.056 | [8] -0.019 | [9] -0.026 | [10] -0.081 | [11] 0.009

UTP14A (UniProt Q9BVJ6)
Chain of UniProt Q9BVJ6 (Q9BVJ6 whole entry, looked up): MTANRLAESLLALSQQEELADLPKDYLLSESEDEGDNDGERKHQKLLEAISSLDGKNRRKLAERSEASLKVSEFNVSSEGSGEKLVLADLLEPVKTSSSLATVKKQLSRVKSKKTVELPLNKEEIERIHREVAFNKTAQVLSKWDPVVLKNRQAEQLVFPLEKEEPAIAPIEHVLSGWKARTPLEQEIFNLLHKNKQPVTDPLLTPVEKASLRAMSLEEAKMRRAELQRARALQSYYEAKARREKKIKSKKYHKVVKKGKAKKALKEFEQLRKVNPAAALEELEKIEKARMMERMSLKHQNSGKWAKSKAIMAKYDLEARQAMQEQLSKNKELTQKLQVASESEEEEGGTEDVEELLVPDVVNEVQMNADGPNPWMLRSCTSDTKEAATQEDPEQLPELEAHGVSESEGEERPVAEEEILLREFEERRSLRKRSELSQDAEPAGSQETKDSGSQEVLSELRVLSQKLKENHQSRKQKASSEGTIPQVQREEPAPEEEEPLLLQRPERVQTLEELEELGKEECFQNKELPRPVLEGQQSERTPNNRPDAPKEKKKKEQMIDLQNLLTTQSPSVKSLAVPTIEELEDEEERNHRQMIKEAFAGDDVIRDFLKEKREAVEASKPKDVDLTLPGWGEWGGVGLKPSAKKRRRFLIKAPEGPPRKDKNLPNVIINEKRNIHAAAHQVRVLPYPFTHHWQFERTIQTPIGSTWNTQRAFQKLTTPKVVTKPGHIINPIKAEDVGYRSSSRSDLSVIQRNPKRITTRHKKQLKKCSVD
inactive: [1] 0.079 | [2] 0.048 | [3] 0.083 | [4] 0.076 | [5] 0.012 | [6] 0 | [7] -0.04 | [8] 0.128 | [9] 0.082 | [10] -0.092 | [11] 0.042

UBLCP1 (UniProt Q8WVY7)
Chain of UniProt Q8WVY7 (Q8WVY7 whole entry, looked up): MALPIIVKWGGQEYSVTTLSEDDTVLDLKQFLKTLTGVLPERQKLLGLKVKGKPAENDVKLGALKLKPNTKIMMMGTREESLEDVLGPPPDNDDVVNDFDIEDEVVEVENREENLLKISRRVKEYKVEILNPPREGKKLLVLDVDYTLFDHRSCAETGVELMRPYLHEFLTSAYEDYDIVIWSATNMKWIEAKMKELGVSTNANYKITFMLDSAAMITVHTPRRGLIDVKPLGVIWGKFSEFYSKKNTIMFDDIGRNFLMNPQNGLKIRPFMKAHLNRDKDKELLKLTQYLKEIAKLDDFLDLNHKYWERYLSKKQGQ
inactive: [1] -0.084 | [2] -0.009 | [3] -0.165 | [4] -0.048 | [5] 0.122 | [6] 0 | [7] 0.085 | [8] 0.049 | [9] -0.142 | [10] 0.035 | [11] -0.013

TTC33 (UniProt Q6PID6)
inactive: [1] -0.1 | [2] -0.158 | [3] -0.197 | [4] -0.133 | [5] -0.123 | [6] -0.072 | [7] -0.038 | [8] 0.151 | [9] -0.08 | [10] 0.003 | [11] 0.094

USP9X (UniProt Q93008)
Chain of UniProt Q93008 (Q93008 whole entry, looked up): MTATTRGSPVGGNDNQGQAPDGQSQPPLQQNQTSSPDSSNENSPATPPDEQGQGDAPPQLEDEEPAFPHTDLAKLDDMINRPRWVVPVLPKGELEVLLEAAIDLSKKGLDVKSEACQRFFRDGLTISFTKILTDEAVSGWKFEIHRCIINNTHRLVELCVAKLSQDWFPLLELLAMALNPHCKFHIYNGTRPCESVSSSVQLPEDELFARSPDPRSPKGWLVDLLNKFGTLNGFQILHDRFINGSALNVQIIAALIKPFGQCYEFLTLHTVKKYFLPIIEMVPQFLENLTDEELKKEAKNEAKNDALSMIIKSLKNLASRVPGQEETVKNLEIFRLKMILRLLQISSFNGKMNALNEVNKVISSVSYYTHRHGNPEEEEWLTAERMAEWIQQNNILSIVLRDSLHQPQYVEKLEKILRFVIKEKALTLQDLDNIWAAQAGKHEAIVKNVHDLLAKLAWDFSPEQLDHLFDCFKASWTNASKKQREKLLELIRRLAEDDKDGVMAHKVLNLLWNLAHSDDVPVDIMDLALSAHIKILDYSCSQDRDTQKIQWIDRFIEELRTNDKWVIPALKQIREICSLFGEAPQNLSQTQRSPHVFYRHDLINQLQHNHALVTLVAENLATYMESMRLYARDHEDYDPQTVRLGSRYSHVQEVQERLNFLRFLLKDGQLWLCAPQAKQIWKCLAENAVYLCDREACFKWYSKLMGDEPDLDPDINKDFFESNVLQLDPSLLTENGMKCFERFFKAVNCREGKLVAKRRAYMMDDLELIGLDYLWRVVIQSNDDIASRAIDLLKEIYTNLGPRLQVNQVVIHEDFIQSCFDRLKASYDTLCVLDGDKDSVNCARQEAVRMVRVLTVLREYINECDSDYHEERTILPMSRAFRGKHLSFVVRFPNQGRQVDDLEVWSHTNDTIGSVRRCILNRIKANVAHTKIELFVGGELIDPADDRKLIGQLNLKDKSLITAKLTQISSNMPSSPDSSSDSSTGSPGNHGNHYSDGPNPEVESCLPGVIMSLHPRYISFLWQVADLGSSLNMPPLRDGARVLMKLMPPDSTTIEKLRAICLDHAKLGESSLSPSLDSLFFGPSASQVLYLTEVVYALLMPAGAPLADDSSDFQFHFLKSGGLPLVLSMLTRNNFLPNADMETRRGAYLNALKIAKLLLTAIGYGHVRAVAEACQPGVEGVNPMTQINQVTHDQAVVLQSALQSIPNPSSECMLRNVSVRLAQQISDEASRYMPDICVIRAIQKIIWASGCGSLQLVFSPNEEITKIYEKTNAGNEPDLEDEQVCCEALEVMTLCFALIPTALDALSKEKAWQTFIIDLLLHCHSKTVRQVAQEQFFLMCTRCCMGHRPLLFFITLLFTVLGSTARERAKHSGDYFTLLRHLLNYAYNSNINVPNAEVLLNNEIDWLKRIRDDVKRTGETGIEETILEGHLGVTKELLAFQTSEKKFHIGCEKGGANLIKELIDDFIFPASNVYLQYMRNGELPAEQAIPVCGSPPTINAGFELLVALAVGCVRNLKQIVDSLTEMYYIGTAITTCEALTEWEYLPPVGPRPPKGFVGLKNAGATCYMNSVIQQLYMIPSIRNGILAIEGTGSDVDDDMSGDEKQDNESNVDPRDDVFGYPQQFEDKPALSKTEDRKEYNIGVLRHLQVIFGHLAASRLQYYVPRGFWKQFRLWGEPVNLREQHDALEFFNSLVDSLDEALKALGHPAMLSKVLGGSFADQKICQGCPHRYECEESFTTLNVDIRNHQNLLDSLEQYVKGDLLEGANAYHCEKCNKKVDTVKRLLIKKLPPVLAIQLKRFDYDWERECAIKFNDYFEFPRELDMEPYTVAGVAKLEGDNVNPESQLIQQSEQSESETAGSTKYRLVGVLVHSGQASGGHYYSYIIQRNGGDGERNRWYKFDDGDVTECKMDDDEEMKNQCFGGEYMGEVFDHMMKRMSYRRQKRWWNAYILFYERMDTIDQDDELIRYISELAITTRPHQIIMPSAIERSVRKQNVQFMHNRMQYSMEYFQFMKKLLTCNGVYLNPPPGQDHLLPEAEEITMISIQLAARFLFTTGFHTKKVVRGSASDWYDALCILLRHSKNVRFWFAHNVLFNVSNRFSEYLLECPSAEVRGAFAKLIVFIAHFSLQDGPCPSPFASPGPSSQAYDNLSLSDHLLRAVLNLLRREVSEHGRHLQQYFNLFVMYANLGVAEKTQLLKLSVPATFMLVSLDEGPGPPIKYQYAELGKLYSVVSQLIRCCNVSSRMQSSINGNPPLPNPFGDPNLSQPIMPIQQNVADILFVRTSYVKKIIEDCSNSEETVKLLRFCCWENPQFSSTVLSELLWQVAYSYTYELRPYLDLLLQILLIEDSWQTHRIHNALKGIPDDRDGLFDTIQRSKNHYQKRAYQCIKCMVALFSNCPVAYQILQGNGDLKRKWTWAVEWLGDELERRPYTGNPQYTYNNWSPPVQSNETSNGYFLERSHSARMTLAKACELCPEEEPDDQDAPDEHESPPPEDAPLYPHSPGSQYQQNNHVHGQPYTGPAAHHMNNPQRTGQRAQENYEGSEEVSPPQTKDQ
inactive: [1] 0 | [2] -0.062 | [3] -0.174 | [4] -0.041 | [5] 0.037 | [6] 0.06 | [7] 0.032 | [8] 0.017 | [9] -0.015 | [10] -0.056 | [11] -0.01

VPS16 (UniProt Q9H269)
inactive: [1] 0.041 | [2] -0.156 | [3] -0.211 | [4] 0.007 | [5] 0.084 | [6] 0.16 | [7] 0.189 | [8] 0.009 | [9] 0.122 | [10] 0 | [11] -0.06
